# Measured values: PubChem BioAssay (NCI)
# Several values for one entry are separate records, joined by “and”; a condition that tells them apart may be missing. Equal entries are not always repeated. Compounds without any hit were thinned out: in the full panel of roughly 79,000, 15% have a hit. A number with no mark means an inactive call. Activity calls are given as the source filed them. Rule as the data show it: active = growth inhibition above about 70%; inactive = the rest.
# Experiments:
# [1] = NCI Yeast Anticancer Drug Screen. Data for the mec2-1 strain (AID 157); conditions: S. cerevisiae mec2-1 strain, stronger effect = higher value
# Outline: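 mec2-1 yeast strain, carrying an alteration in DNA damage repair or cell cycle control, was exposed to compounds; growth inhibition was measured relative to vehicle-treated controls.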
# [2] = NCI Yeast Anticancer Drug Screen. Data for the sgs1 mgt1 strain (AID 161);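 also: 0% = growth of cultures given vehicle only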; conditions: S. cerevisiae sgs1 mgt1 strain, stronger effect = higher value
# Outline: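 Growth of a repair-deficient yeast mutant was monitored after compound treatment and expressed as inhibition relative to vehicle-treated cultures.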
# [3] = NCI Yeast Anticancer Drug Screen. Data for the cln2 rad14 strain (AID 165);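 also: 0% = growth equal to vehicle treated cultures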; conditions: S. cerevisiae cln2 rad14 strain, stronger effect = higher value
# Outline: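 Yeast carrying cln2 and rad14 alterations (cell cycle control and DNA damage repair) were exposed to compounds. Growth inhibition was measured against vehicle-treated controls.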
# [4] = NCI Yeast Anticancer Drug Screen. Data for the bub3 strain (AID 167); conditions: S. cerevisiae bub3 mutant strain, stronger effect = higher value
# Outline: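 Readout: yeast growth inhibition, expressed relative to vehicle-only wells. The test organism is a mutant strain from a panel with lesions in DNA repair or checkpoint genes.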
# [5] = NCI Yeast Anticancer Drug Screen. Data for the mlh1 rad18 strain (AID 175); conditions: S. cerevisiae mlh1 rad18 strain growth inhibition, stronger effect = higher value
# Outline: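 Growth inhibition of the yeast strain was measured after compound exposure and expressed relative to vehicle-treated controls. The strain carries defined defects in DNA damage repair.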
# [6] = NCI Yeast Anticancer Drug Screen. Data for the rad50 strain (AID 155);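 also: 0% = growth of vehicle-only cultures of the same strain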; conditions: S. cerevisiae rad50 strain growth inhibition; at 50.0 µM; stronger effect = higher value
# Outline: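 Readout: growth inhibition relative to vehicle-treated cultures. Compound exposure was carried out in a genetically defined yeast strain deficient in DNA damage repair.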
# [7] = at 5.0 µM (retest, dose inferred, filed as 0.5)
# [8] = at 50.0 µM (retest, dose inferred, filed as 5.0)
Compound,"growth inhibition [1, 7] [%]","growth inhibition [1, 8]",growth inhibition ([1]; at 50.0 µM),"growth inhibition [2, 7]","growth inhibition [2, 8]",growth inhibition ([2]; at 50.0 µM),"growth inhibition [3, 7]","growth inhibition [3, 8]",growth inhibition ([3]; at 50.0 µM),"growth inhibition [4, 7]","growth inhibition [4, 8]",growth inhibition ([4]; at 50.0 µM),"growth inhibition [5, 7] [%]","growth inhibition [5, 8]",growth inhibition ([5]; at 50.0 µM),growth inhibition [6]
C=C(C)CCC(=C)C,3,47%,14.1%,11%,63%,42.4%,-4%,26%,29.8%,-2%,2%,-35.2%,16,64%,42%,
CC(C)OC(=O)c1ccc(CCC2=CC(=O)C=CC2=O)cc1,53,99% (active),77.2% (active),86% (active),94% (active),87.3% (active),76% (active),91% (active),61.7%,92% (active),95% (active),87.4% (active),66,98% (active),79.2% (active),
CC(CN(C)C)C(=O)c1ccccc1 (stereo unspecified),,,-43.7% and -18.4% and 16.6%,,,-4.85% and -15.9% and 18.1%,,,20.3% and -14.4% and 14.4%,,,-23.1% and -11.6% and 18.4%,,,0.3% and -18.9% and 23.1%,-3.95% and -8.85% and 34%
